Shown are actives, neighbours in structure and some others; about 1.3% of the full set was active somewhere.
gsp ag: activates gsp, the McCune-Albright syndrome mutation | 340,000 tested, 0.13% active | AID 624287 | Potency, µM (series often up to 76.9 µM), without a hit: at the top dose activation (cAMP increase), actives largely listed as activators | gsp mutant cells, cAMP HTRF, 30 min; active means well fitted activation curve with a large enough effect; inconclusive means small, poorly fitted or top-dose-only effect, or another doubt; inactive means no such curve, though single readings can be large or run the other way; cell line not stated here;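 further: phosphodiesterase inhibitor Ro 20-1724 added with compounds to block cAMP breakdown; potency means the concentration at half of the fitted maximal effect; nearly all actives have a fitted effect of over 60% in size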
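Cells in DMEM/10% FBS with G418 were pretreated with compounds in DMSO plus […] (300 uM stock) for 30 min at 37C. cAMP was measured by HTRF (cAMP-d2 plus anti-cAMP antibody-K) after 30 min at room temperature.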
RXFP1 ag: activates the human relaxin receptor RXFP1 | Q9HBX9 | HEK293T-RXFP1 cAMP TR-FRET, 30 min; response scale: percent of porcine relaxin response, buffer zero | Potency, µM (top dose mostly 57.5 µM), inactives show at the top dose activation, hits mostly activators | 370,000 tested, 0.3% active | AID 2676; active means well fitted activation curve with a large enough effect; inconclusive means small, poorly fitted or top-dose-only effect; further: potency means the concentration at half of the fitted maximal effect; on the % scale 0 is the no-effect control and ±100 the full control effect; nearly all actives have a fitted effect of over 60% in size
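HEK293 cells stably expressing RXFP1, treated 30 min at 37C with compounds plus PDE4 inhibitor Ro 20174; cAMP measured by HTRF TR-FRET. Normalized to buffer and 29 nM porcine relaxin; EC50 by Hill fit.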
RXFP1 antag: RXFP1 (human) relaxin receptor antagonism; 350,000 tested, 0.59% active; AID 1259400; activity change, negative = inhibition, % at 57.5 µM; HEK293-RXFP1, relaxin-stimulated cAMP HTRF, 30 min; active compounds read low; Q9HBX9;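 active means activity change of -60% or lower, but not beyond a set lower limit; inconclusive means change between -60% and -40%, or beyond the set limit; inactive means change above -40%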; further: on the % scale 0 is the no-effect control and ±100 the full control effect
gsp antagonist: antagonizes gsp, the McCune-Albright syndrome mutation; 340,000 tested, 0.4% active; Potency, µM (highest dose often 76.9 µM), without a hit: at the highest dose activity change, negative = inhibition, actives largely listed as inhibitors; gsp-mutant cells, cAMP HTRF, 30 min; calls by dose curve; cell line not stated here;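 further: intracellular cAMP measured with PDE inhibitor Ro 20-1724 present during compound exposure; potency means the concentration at half of the fitted maximal effect; on the % scale 0 is the no-effect control and ±100 the full control effect; nearly all actives have a fitted effect of over 65% in size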
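Cells in G418 medium, seeded 16-24 h, 37C; buffer exchange to DPBS + 1 mM CaCl2, 0.5 mM MgCl2, 0.05% BSA; cpds in DMSO + […] (300 uM stock), 30 min 37C; HTRF cAMP detection.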
pAkt inh: Akt phosphorylation inhibition; AID 651550; Neuro2A IGF-stimulated pAkt S473 HTRF, 20 min; active compounds read low; activity change, % for hits at 50 µM; 360,000 tested, 0.32% active; in the data active means activity change below about -80%; inconclusive means mostly about -51% to -80%; further: on the % scale 0 is the no-effect control and ±100 the full control effect
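Neuro2A cells in DMEM with 0.5% FBS, overnight at 37 deg C, given compound at single 50 µM final, then IGF (6 nM final) for 20 min at 37 deg C. Lysed; phospho-Akt Ser473 by HTRF after 24 h, 665/615 ratio.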
TSHR antagonist: blocks TSH signaling through the human TSH receptor; TSHR-expressing cells, TSH-stimulated cAMP HTRF, 2 h; active compounds read low; AID 504810; 330,000 tested, 0.2% active; P16473; activity change, negative = inhibition, % at 11.5 µM;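 active means activity change below a set negative limit, meaning inhibition stronger than a set level, cut at about -70% in these data; inconclusive means activity change between two set negative limits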; further: on the % scale 0 is the no-effect control and ±100 the full control effect
Target sequence (P16473 whole entry, looked up): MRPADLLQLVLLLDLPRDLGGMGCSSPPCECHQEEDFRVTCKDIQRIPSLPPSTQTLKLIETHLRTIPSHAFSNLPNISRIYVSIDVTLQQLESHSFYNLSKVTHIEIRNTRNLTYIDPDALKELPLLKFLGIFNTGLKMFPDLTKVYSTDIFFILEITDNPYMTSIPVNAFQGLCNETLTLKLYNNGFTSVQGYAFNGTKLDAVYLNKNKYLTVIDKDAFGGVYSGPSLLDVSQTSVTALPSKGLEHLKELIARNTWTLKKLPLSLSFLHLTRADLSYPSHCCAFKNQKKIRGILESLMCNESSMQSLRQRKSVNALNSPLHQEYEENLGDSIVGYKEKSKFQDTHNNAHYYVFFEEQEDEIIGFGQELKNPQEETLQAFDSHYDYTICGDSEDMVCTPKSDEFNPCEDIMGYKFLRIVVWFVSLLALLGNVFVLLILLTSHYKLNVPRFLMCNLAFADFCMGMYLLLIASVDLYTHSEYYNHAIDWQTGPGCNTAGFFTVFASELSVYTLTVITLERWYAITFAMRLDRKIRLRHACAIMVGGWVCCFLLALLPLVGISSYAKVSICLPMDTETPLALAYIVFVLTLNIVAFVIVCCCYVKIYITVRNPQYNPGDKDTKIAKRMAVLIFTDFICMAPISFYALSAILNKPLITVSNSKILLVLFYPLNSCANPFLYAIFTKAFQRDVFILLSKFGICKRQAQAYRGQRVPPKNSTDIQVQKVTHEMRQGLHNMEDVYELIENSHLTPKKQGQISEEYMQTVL
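TSHR-expressing cells were treated with compounds, then stimulated with TSH at EC80 (4nM final) for 2 hours at 37 deg C. Cellular cAMP was measured by HTRF competition between lysate cAMP and cAMP-d2 for a cryptate-labelled anti-cAMP antibody.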
The depositor's hits bear a star; i = inactive; ? = inconclusive; nt = no result shown; ! = not active in a repeat; [ ] = another dose, or the depositor's remark.

SMILES	gsp ag	RXFP1 ag	RXFP1 antag	gsp antagonist	pAkt inh	TSHR antagonist
COc1ccccc1OCCCn1cc(C(C)=O)c2ccccc21	4%[15.4 µM]	3%	-7	?	i	-10
Fc1cc(Br)ccc1CBr	nt	nt	12	nt	nt	nt
C[C@@H]1O[C@@H](O[C@H]2C[C@@H](O)[C@]3(CO)[C@@H]4C(CC[C@]3(O)C2)[C@@]2(O)CC[C@H]([C@@H]3COC(=O)C3)[C@@]2(C)C[C@H]4O)[C@H](O)[C@H](O)[C@H]1O (stereo not given in full)	nt	nt	nt	nt	nt	-47
Nc1c(C(=O)OC2CCCCC2)c2nc3ccccc3nc2n1CC1CCCO1 (stereo not given)	-29%	2%	-62*	?	i	-12
CCCOC(=O)c1c(N)n(Cc2cccs2)c2nc3ccccc3nc12	-32%	-1%	-6	9%	-115%*	16
CCOP(=S)(OCC)Oc1cc(C)oc(=O)c1	14%	0%	1	4%	i	-70*
CCC1C=CC=CC[C@H](C)[C@@H](O)[C@](C)(O)C(=O)[C@@H](C)[C@H](O)[C@@H](C)C(=O)[C@H](C)[C@@H](O)[C@H](C)C=CC(=O)OC2[C@@H](C)C(CC1)OC1(CC[C@@H](C)C(C[C@H](C)O)O1)[C@@H]2C (stereo not given in full)	nt	3%	nt	nt	nt	-80*
COC(=O)C1=C(c2ccc(-c3ccccc3)c(F)c2)C[C@@H]2CC[C@H]1N2C(=O)NCCc1ccccc1	-5%	0%	nt	-13%	i	-71*
CCCCCCCSc1cc(OC)c(CCNC)cc1OC	-81%	0%	-70*	14%	i	0
COc1ccc(C2=NCC(=S)Nc3ccc(Cl)cc32)cc1OC	12%	nt	0	-9%	i	nt
Oc1cc(Cl)ccc1Oc1ccc(Cl)cc1Cl	nt	nt	-77*!	-23%	i	nt
O=P(O)(c1ccc(Cl)cc1)c1ccc(Cl)cc1	-34%	1%	-2	69%	nt	-10
C=CCN1C(=O)NC(=O)/C(=C\c2ccc(-c3ccccc3[N+](=O)[O-])o2)C1=O	0%[15.4 µM]	-2%	-101*	-8%	i	-13
Cc1ccc(-n2c(O)c(C=NCCN3CCOCC3)c(=O)[nH]c2=O)cc1	3%	-2%	-10	0%	-128%*	8
CCOC(C(=O)OCCN(C)C)(c1ccccc1)c1ccccc1	nt	nt	-6	nt	nt	nt
c1ccc(N2CCNCC2)cc1	nt	nt	17	nt	nt	nt
COC(=O)C1=C(c2ccc3ccccc3c2)C[C@@H]2CC[C@H]1N2C(=O)NCCCOC(C)C	-1%	1%	nt	-4%	i	-15
COc1cc(N2C(=O)CC(=O)NC2=O)cc(OC)c1OC	2%[15.4 µM]	-2%	-1	-5%	i	-130*
COc1cccc2c1C(=O)c1c(O)c3c(c(O)c1C2=O)C[C@@](O)(C(=O)CO)CC3OC1CC(N2CCOC(OC)C2)C(O)C(C)O1 (stereo not given in full)	nt	nt	-19	nt	nt	nt
O=C(Nc1ccc(Cl)cc1C(=O)c1ccccc1)c1ccco1	-27%	2%	2	-15%	i	-13
CC(Cc1ccccc1)N(C)Cc1ccco1 (stereo not given)	nt	nt	7	nt	nt	nt
S=C1CN=C(c2ccccc2)c2cc(Cl)ccc2N1	9%	0%	-111*	-11%	i	0
ClCCN1CCCC1	nt	nt	2	nt	nt	nt
O=C1OC(CCN2CCCCC2)OC1(c1ccccc1)c1ccccc1 (stereo not given)	nt	nt	21	nt	nt	nt
CCOc1ccc(N2C(=O)CC(=O)NC2=O)cc1	-2%[15.4 µM]	-3%	-4	-4%	i	-2
SMILES	gsp ag	RXFP1 ag	RXFP1 antag	gsp antagonist	pAkt inh	TSHR antagonist
COC(=O)C1=C(c2ccc(-c3ccccc3)c(F)c2)C[C@@H]2CC[C@H]1N2C(=O)NCCNC(C)=O	5%	0%	nt	-1%	i	-11
O=c1[nH]c(=S)[nH]c(O)c1N=Nc1ccc(SC(F)F)cc1	16%[15.4 µM]	12%	-71*	-12%	i	0
Cc1cccc(C)c1NC(=O)CN(C)CC(=O)Nc1ccc(C#N)c(Cl)c1	?	5%	-17	8%	i	13
C[C@@H]1O[C@@H](O[C@@H]2C=C3CC[C@@H]4C(CC[C@]5(C)[C@@H](c6ccc(=O)oc6)CC[C@]45O)[C@@]3(C)CC2)[C@H](O)[C@H](O)[C@H]1O (stereo not given in full)	nt	2%	nt	4%	i	-78*
O=C1OCc2cc(N=Nc3c(O)[nH]c(=O)[nH]c3=O)ccc21	?	10µM*	9	13%	i	6
CN(C)c1ccc(/C=C2/C(=O)NC(=O)N(Cc3ccco3)C2=O)cc1	-17%	-2%	5	-34%	i	11
O=c1nc(/C=C/c2ccc(Cl)cc2Cl)cc(C(F)(F)F)[nH]1	?	0%	-75*	-5%	i	-34
CC(C)n1c(O)c(C2c3cc(Cl)ccc3Oc3[nH]c(=O)n(C(C)C)c(=O)c32)c(=O)[nH]c1=O (stereo not given)	17%[15.4 µM]	1%	-84*	-21%	i	18
Cc1c(N=Nc2c(O)[nH]c(=S)[nH]c2=O)c(=O)n(-c2ccccc2)n1C	5%[15.4 µM]	-2%	12	3%	i	13
COc1cc(OC)c(OC)cc1/C=C1/C(=O)NC(=O)N(Cc2ccccc2)C1=O	-3%	0%	-64*	10%	i	-1
CC(C(O)c1ccccc1)N(C)C/C=C/c1ccccc1 (stereo not given)	nt	nt	-9	nt	nt	nt
CCOC(=O)c1c(NC(NC(=O)CF)C(Cl)(Cl)Cl)sc2c1CCCC2 (stereo not given)	-2%[15.4 µM]	0%	-61*	-19%	i	-25
COc1ccc(/C=C2/C(=O)N(Cc3ccco3)C(=O)N(C(C)C)C2=O)cc1	?	2%	-10	-2%	i	15
O=C1NC(=O)N(CCc2ccc(F)cc2)C(=O)/C1=C/c1ccco1	-8%[15.4 µM]	0%	?	-1%	i	10
CC[C@H](OC(C)=O)C(C[C@H](C)NC)(c1ccccc1)c1ccccc1	nt	nt	-22	nt	nt	nt
CN1C(=O)C(=Cc2ccc(N3CCCCCC3)cc2)C(=O)N(C)C1=O	-2%[15.4 µM]	-7%	-20	35µM*	i	5
C[C@]12Cc3cn[nH]c3C[C@@H]1CC[C@@H]1[C@@H]2CC[C@@]2(C)[C@H]1CC[C@]2(C)O	nt	nt	-31	nt	nt	nt
COC(=O)C1=C(c2ccc(-c3ccccc3)c(F)c2)C[C@@H]2CC[C@H]1N2C(=O)NCCCOC(C)C	-39%	0%	nt	28%	i	-83*
CC[n+]1c(-c2ccccc2)c2cc(N)ccc2c2ccc(N)cc21	25%	nt	-85*!	?	i	nt
COc1ccccc1CN1CC(C(=O)NCCN(C)CCc2ccccc2)CCC1=O (stereo not given)	-33%	-2%	4	-15%	i	13
CCOC(=O)c1c(NC(=O)c2c(N)n(CCCOC)c3nc4ccccc4nc23)sc2c1CCCC2	7%	2%	-11	2%	i	5
COc1cc(CC(C)N)c(OC)cc1C (stereo not given)	nt	nt	-6	nt	nt	nt

From PubChem
